From PubChem BioAssay (NCI)
The panel holds about 83,000 compounds, 20% with a hit somewhere; the sample as a whole holds those more often.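 Results are percent growth after 48 hours of single-concentration exposure. 100 means growth as in untreated cells, lower positive values show inhibition; negative values down to -100 show cell death.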 Values without a mark were called inactive. Calls of active or inactive are those of the source. The calls were made as follows: active = growth percent below 10; inactive = the rest.

tested on: HL-60(TB) leukemia; experiment: NCI-60 one-dose screen, 48 h (100 = growth as untreated, 0 = no growth, -100 = all killed); details: 10 µM unless noted

| SMILES | growth |
| --- | --- |
| OC(COc1ccccc1Cl)CN1CCN(c2cccc(Cl)c2)CC1 (stereo not given) | 112% |
| O=C1/C(=C/c2ccc(F)cc2)CN(C(=O)C(Cl)Cl)C/C1=C\c1ccc(F)cc1 | -34% (active) |
| O=C(NNc1cnccn1)c1nc2cc(F)ccc2n2cccc12 | 2.46% (active) |
| Cc1ccc(Cc2ccc(C)cc2)cc1 | 95.9% |
| CN(C)CCN(C)CC(C)(C)C(=O)/C=C/c1ccc(Cl)cc1 | 0.343% (active) |
| O=C(/C=C/c1cccnc1)c1ccccc1 | 89.8% |
| CCOC(=O)c1[nH]c(C)c(C(C)=O)c1C | 102% |
| CN(C)CC(C)(CN(C)C)C(=O)/C=C/c1c(Cl)cccc1Cl | -5.28% (active) |
| Clc1ccc2[nH]c3c(NCCCN4CCOCC4)ncnc3c2c1 | 36.3% |
| O=C(c1ccc(Cl)cc1)c1no[n+]([O-])c1C(=O)c1ccc(Cl)cc1 | -27.9% (active) |
| COc1ccc(C2=NNC(c3ccc(Oc4nc5c(c(=O)n(C)c(=O)n5C)n4C)c(OC)c3)C2)cc1 (stereo not given) | 90.6% |
| COc1cc2c3c(n(C)c(=O)c2cc1OC)-c1cc2c(cc1C3=O)OCO2 | 73.6% |
| CSCc1ncc(-c2ccc(C(F)(F)F)cc2)c(NC2CCCCCC2)n1 | 20.7% [25 µM] |
| CCCCCCN1C(=O)/C(=c2\sc3n(c2=O)C2C(NN=3)N(CC)C(=O)N2CC)c2ccccc21 (stereo not given) | 42.2% |
| Cc1nc(Nc2ccc(Cl)cc2)c2cnn(-c3ccccc3)c2n1 | 102% |
| N=C(N)c1ccc(-c2ccc(-c3ccc(Cl)c(Cl)c3)s2)nc1 | -43.9% (active) |
| O=C(N/N=C/c1ccccc1O)c1ccccc1 | 11.4% |
| O=[n+]1c2ccccc2n([O-])c2cc(Cl)ccc21 | -0.993% (active) |
| CC(C)CCN(CCC(C)C)CC(=O)Nc1ccc(S(=O)(=O)c2ccc(NC(=O)CN(CCC(C)C)CCC(C)C)cc2)cc1 | 19.1% |
| CCOP(=O)(NC(c1ccccc1)c1ccccc1)OCC | 101% |

| SMILES | growth |
| --- | --- |
| COc1ccc(OC)c(/C=C/c2nc(SC)n(-c3ccc(Cl)cc3)n2)c1 | 65.7% |
| CC(C)=CCC[C@](C)(O)[C@H]1CC[C@]2(C)[C@@H]1CC[C@@H]1[C@@]3(C)CC[C@H](OC(=O)CCC(=O)O)C(C)(C)[C@@H]3CC[C@]12C | 4.34% [100 µM] (active) |
| COc1cc(-c2cc(-c3ccc(Nc4ncnc5cc(Cl)ccc45)cc3)nc(N3CCCCC3)n2)cc(OC)c1OC | 91.6% |
| Cc1ccc(CNc2ccc3nc(CCC4CCCCC4)[nH]c3c2)cc1 | 14.8% |
| COc1ccc(N=C2NN=C(c3c[nH]c4ccccc34)CS2)cc1OC | 47% |
| O=c1c2ccccc2c(=O)c2c1sc1c(=O)c3ccc(O)cc3c(=O)c12 | -30.6% (active) |
| CCCCCc1c(C)[nH]c(/C=C2\N=C(c3ccc[nH]3)C=C2Oc2ccc(Cl)cc2)c1C | -40.3% [100 µM] (active) |
| c1ccc2c(-c3cnn4cc(-c5ccc(N6CCNCC6)cc5)cnc34)ccnc2c1 | -55.7% (active) |
| O=C(Nc1ccncc1)C(=O)c1cn(S(=O)(=O)c2ccccc2F)c2ccccc12 | 12.7% |
| NC1(C(=O)N[C@@H](CCO)c2ccc(Cl)cc2)CCN(c2ncnc3[nH]ccc23)CC1 | 60.7% |
| COc1ccccc1CNCCCN1C(=O)c2ccc3c4c(ccc(c24)C1=O)C(=O)N(CCCNCCNCCCN)C3=O | 0.848% (active) |
| CCOC(=O)c1ccc(NC(=O)Nc2ncc(Cl)cc2Cl)cc1 | 95.5% |
| O=C(C[n+]1cccc2ccccc21)c1ccc(O)c(O)c1 | -20% (active) |
| COC(=O)c1c2c(n3ccccc13)C(=O)c1ccccc1C2=O | 58.6% |
| COC(=O)C1=C(C)NC(C)=C(C(=O)OC)C(N2C(=O)CCC2=O)C1 (stereo not given) | 90.8% |
| CNC(=O)OC1C(O[C@H]2C[C@H]3[C@@H]4CC=C5C[C@@H](O)CC[C@]5(C)[C@H]4CC[C@]3(C)[C@H]2[C@H](C)C(=O)CCC(C)C)OCC(O)C1OC1OCC(O)C(O)C1OC(=O)c1ccc(OC)cc1 (stereo not given in full) | -12.1% (active) |
| COc1ccccc1-[n+]1cc(-c2ccc(-c3ccccc3)cc2)n2c1CCCCC2 | -27.7% (active) |
| O=C(CCCC(=O)Nc1ccc(Cn2nnc3cc(Cl)c(Cl)cc32)cc1)Nc1ccc(CN2N=NC3C=C(Cl)C(Cl)=CC32)cc1 (stereo not given) | 89.7% |
| S=C1SCC(c2ccccc2)S1 (stereo not given) | 108% |
| C[N+]1=C(/C=C\C=C\c2ccccc2)C(C)(C)c2ccccc21 | -22.2% (active) |
